# Assay results from PubChem BioAssay (NCATS).
# Results filed as inconclusive are left out. Activity calls are given as the source filed them. The call rests on the fitted dose curve; in most records, active means well fitted curve in the direction sought with a large enough effect; inconclusive means small, poorly fitted or top-dose-only effect, or another doubt; inactive means no such curve, though single readings can be large or run the other way.
# Experiment: qHTS for Inhibitors of the vitamin D receptor (VDR): Hit Validation using a Texas Red Assay (AID 602201)
# Conditions: VDR coregulator binding, Texas Red fluorescence polarization, agonist-bound VDR ligand-binding domain; series mostly up to 57.1 µM
# How it was run: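 Fluorescence polarization (Ex 595/Em 615 nm) of Texas Red (7 nM) with 1.5 uM VDR-LBD and LG19078 (final concentrations). Compounds were incubated for 2 hours at room temperature.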
# Potency means the concentration at half of the fitted maximal effect.
row,SMILES,Potency
1,COc1ccc(C)cc1N1C(=N)/C(=C2/Nc3ccccc3S2)C(c2ccccc2)C1=O (stereo not given),10 µM (active)
2,CC(=O)Nc1cccc(C(=O)/C=C/c2ccc(C)cc2)c1,inactive
3,O=[S@]1Oc2ccccc2-c2ccccc21,inactive
4,CCOC(=O)c1c(-c2ccccc2)csc1NC(=O)c1nc(S(=O)(=O)CC)ncc1Cl,3.55 µM (active)
5,Cc1ccc(C(=O)NC2(O)C(=O)c3ccccc3C2=O)cc1C,inactive
6,CCN(CC)c1ccc(NC(=O)c2cccc(C)c2)cc1S(=O)(=O)Nc1ccccc1OC,inactive
7,COC(=O)/C=c1/sc2nc3ccccc3n2c1=O,8.91 µM (active)
8,O=C1Nc2ccccc2/C1=C/C(=O)c1cccs1,28.2 µM (active)
9,COc1cc(/C=C2\C(=O)ON=C2c2ccccc2)cc(Cl)c1O,inactive
10,CC(=O)NC1=CC(=O)c2nonc2C1=O,3.16 µM (active)
11,COc1cccc(/C=C/c2[nH]c(=O)[nH]c(=O)c2[N+](=O)[O-])c1O,inactive
12,CN1CCN(C(c2ccc(Br)cc2)c2cc(Cl)c3cccnc3c2O)CC1 (stereo not given),28.2 µM (active)
13,O=C(/C=C/c1ccnc2ccccc12)c1cccs1,28.2 µM (active)
14,O=C(COc1ccc(Cl)cc1)Nc1sc2c(c1C(=O)Nc1cccc(Cl)c1)CCCC2,8.91 µM (active)
15,CCOc1cc(/C=C\c2[nH]c(=O)[nH]c(=O)c2[N+](=O)[O-])ccc1OC(C)CC (stereo not given),inactive
16,NC(=O)COc1ccc(/C=C2\C(=O)ON=C2c2ccccc2)cc1,25.1 µM (active)
17,O=C(CCCSc1ccc(Cl)cc1)Nc1cc(S(=O)(=O)N2CCOCC2)ccc1O,7.94 µM (active)
18,COC(=O)c1cc(=O)n(Cc2ccco2)c(=Nc2ccc(F)c(Cl)c2)s1,10 µM (active)
19,Cc1cccc2c1N(Cc1ccccc1OCCC(C)C)C(=O)C2=O,12.6 µM (active)
20,FC(F)(F)c1cccc(Sc2nc(-c3ccccc3)nnc2C(F)(F)F)c1,inactive

row,SMILES,Potency
1,Nc1ncnc2c1ncn2[C@@H]1O[C@H](CNCc2ccc(-c3cc(C(F)(F)F)ccc3Cl)o2)[C@@H](O)[C@H]1O,inactive
2,Oc1ccc(N=C/C=C/c2cccc(Br)c2)cc1-c1nc2ccccc2s1,15.8 µM (active)
3,CS(=O)(=O)c1ccc(S(=O)CC(=O)Oc2ccc(Cl)cc2)c([N+](=O)[O-])c1 (stereo not given),2.51 µM (active)
4,CCOC(=O)c1c(C2COc3ccccc3O2)csc1NC(=O)c1ccco1 (stereo not given),3.55 µM (active)
5,COc1ccc(C(Nc2cc(C)ccn2)c2ccc3ccc(C)nc3c2O)cc1 (stereo not given),14.1 µM (active)
6,O=c1[nH]c(/C=C\c2cccc(Cl)c2)nc(O)c1[N+](=O)[O-],inactive
7,O=C(/C=C/c1cccnc1)c1ccc([N+](=O)[O-])cc1,3.16 µM (active)
8,CCCCN1C(=O)C(=Nc2cccc3cnccc23)c2ccccc21,inactive
9,COc1ccc(C2=CC(=O)N(Nc3ccccc3)C2=O)cc1,10 µM (active)
10,Cn1c(/C(C#N)=C/c2ccc(C(F)(F)F)cc2)nc2ccccc21,14.1 µM (active)
11,O=[N+]([O-])c1ccccc1-c1ccc(C(=S)N2CCCC2)o1,inactive
12,CCC(=O)Nc1cccc(C(=O)/C=C/c2cc(Br)ccc2OC)c1,28.2 µM (active)
13,Cc1cc(C)nc(S/C=C/C(=O)c2ccccc2F)n1,7.94 µM (active)
14,N#Cc1ccc(/C=C/C(=O)c2cccnc2)cc1,inactive
15,NC(=O)COc1ccc(C(=O)/C=C2/C(=O)Nc3ccccc32)cc1,inactive
16,CSc1nnc(NC(=O)c2nc(S(=O)(=O)Cc3ccccc3)ncc2Cl)s1,28.2 µM (active)
17,CCn1c(CSc2nnc(-c3ccncc3)n2CCOC)nc2cc(C(=O)O)ccc21,15.8 µM (active)
18,CS(=O)(=O)c1nc(-c2ccccc2)cc(C(F)(F)F)n1,10 µM (active)
19,O=C(O)c1cccc(CN2C(=O)S/C(=C/c3cccc([N+](=O)[O-])c3)C2=O)c1,20 µM (active)
20,CC(C)CN1C(=O)/C(=C(/C#N)C(=O)NC2CCCCC2)c2ccccc21,3.55 µM (active)
